Inconclusive results are not listed. Where a call stands in place of a potency, no number is given. Calls of active or inactive are those of the source. Calls come from the whole dose curve; as a rule, active = well fitted inhibition curve with a large enough effect; inconclusive = small, poorly fitted or top-dose-only effect; inactive = flat fitted curve, though single readings scatter. Where a SMILES comes first, the peptide text is derived from it. The star is where a group is joined. βNA = c1ccc2cc(N*)ccc2c1; Cbz = O=C(OCc1ccccc1)*
molecular target: Calcium and integrin-binding protein 1 (Homo sapiens) (UniProt Q99828); test: Primary qHTS for Identification of Calcium Integrin Binding Protein 1 (CIB1) Competitor (AID 1508620); conditions: CIB1-GST / FITC-alphaIIb peptide fluorescence polarization; series mostly up to 57.7 µM;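 note: GST tagged CIB1 binding a fluorescein labelled alphaIIb integrin peptide tracer; top concentration of the series differs between compounds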
Sequence (Q99828 whole entry, looked up): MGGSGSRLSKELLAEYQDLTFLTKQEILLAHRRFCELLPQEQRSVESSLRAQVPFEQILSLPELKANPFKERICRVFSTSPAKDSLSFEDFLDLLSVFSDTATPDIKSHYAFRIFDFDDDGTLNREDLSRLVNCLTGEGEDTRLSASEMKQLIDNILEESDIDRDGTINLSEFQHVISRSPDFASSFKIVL
How it was run: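 Fluorescence polarization competition: CIB1-GST (1 uM final) preincubated with compound 15 min at room temperature, then FITC-labeled alphaIIb peptide (100 nM final) added for another 15 min. Polarization read at Ex 480/Em 540.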

Q: `CC1(CO)CC(O)C2(C)CCC3(C)C(=CCC4C5(C=O)CCC(OC6OC(C(=O)O)C(O)C(O)C6OC6OC(C(=O)O)C(O)C(O)C6O)C(C)(C)C5CCC43C)C2C1` (stereo not drawn) was tested. Which Potency did it give?
A: Its Potency is “inactive”.

Q: `CC1=CC(=O)CC(C)(C)C1CO[C@@H]1O[C@H](CO)[C@@H](O)[C@H](O)[C@H]1O` (stereo partly drawn) was tested. Which Potency did it give?
A: The Potency was “inactive”.

Q: With `CC(C)CC(NC(=O)OCc1ccccc1)C(=O)NC(CC(C)C)C(=O)NC(CCC(=O)O)C(=O)Nc1ccc2ccccc2c1` (stereo not drawn) (Cbz-Leu-Leu-Glu-βNA; configuration not given here) as the molecule, how does the Potency read?
A: The Potency was “inactive”.

Q: How did the Potency turn out when `O=C(Cc1ccc(Cl)cc1)Nc1cnccc1C(=O)O` was run?
A: The Potency was “inactive”.

Q: `C[C@H]1CC[C@H]2[C@@H](C=C[C@@](C)(O)[C@]2(C)C(=O)CCO)C1` was tested. Which Potency did it give?
A: The Potency was “inactive”.

Q: For `CC(C)=CCC/C(C)=C/CO[C@@H]1O[C@H](CO[C@@H]2O[C@@H](CO)[C@H](O)[C@H]2O)[C@@H](O)[C@H](O)[C@H]1O`, which Potency is on record?
A: The Potency was “inactive”.

Q: `COc1ccc(OC2OC(CO[C@@H]3O[C@@H](C)[C@H](O)[C@@H](O)[C@H]3O)C(O)C(O)C2O)cc1OC` (stereo partly drawn) was tested. Which Potency did it give?
A: The Potency was “inactive”.

Q: How did the Potency turn out when `C=C(C)[C@@]1(O)C[C@@]2(C)C(=CC1=O)CC[C@@H](O)[C@@H]2C` was run?
A: Its Potency is “inactive”.

Q: For `CC1=C2CC(O)(C(C)(C)O)C(O[C@@H]3O[C@H](CO)[C@@H](O)[C@H](O)[C@H]3O)CC(C)C2CC1=O` (stereo partly drawn), which Potency is on record?
A: Its Potency is “inactive”.

Q: With `CC1=CC(=O)CC(C)(C)C1/C=C/C(C)OC1OC(COC2OCC(O)C(O)C2O)C(O)C(O)C1O` (stereo not drawn) as the molecule, how does the Potency read?
A: The Potency was “inactive”.

Q: Which Potency does the source give for `COC(=O)C1=CO[C@@H](O[C@@H]2O[C@H](CO)[C@@H](O)[C@H](O)[C@H]2O)[C@@H]2[C@@H](CO)[C@@H](O)C(O)[C@H]12` (stereo partly drawn) here?
A: The Potency was “inactive”.

Q: Which Potency does the source give for `CC(=O)OCC1OC(O[C@H]2CC[C@]34C[C@]35CC(O)[C@]3(C)[C@@H]([C@H](C)CC/C=C(\C)C(=O)O)C(O)C[C@@]3(C)C5CC[C@H]4C2(C)C)C(O)C(O)C1OC1OCC(O)C(O)C1O` (stereo partly drawn) here?
A: Its Potency is “inactive”.

Q: How did the Potency turn out when `CC1=CC(=O)C2C(C)(C)CCC[C@]2(C)[C@H]1CC[C@H](C)CC(=O)O` (stereo partly drawn) was run?
A: Its Potency is “inactive”.

Q: How did the Potency turn out when `COC(=O)C1=CO[C@@H](O[C@@H]2O[C@H](CO)[C@@H](O)[C@H](O)[C@H]2O)[C@H]2[C@@H]1C=C[C@]21C=C([C@H](C)OC(=O)/C=C/c2ccc(O[C@@H]3O[C@H](CO)[C@@H](O)[C@H](O)[C@H]3O)cc2)C(=O)O1` was run?
A: The Potency was “inactive”.

Q: Which Potency does the source give for `CC(C)=C1C[C@@]2(C)C(=CC1=O)CC[C@@H](O)[C@@H]2C` here?
A: The Potency was “inactive”.

Q: With `O=C(OC[C@H]1O[C@H](O[C@]2(CO)O[C@H](CO)[C@@H](O)[C@@H]2O)[C@H](O)[C@@H](O)[C@@H]1O)c1ccc(O)cc1` as the molecule, how does the Potency read?
A: Its Potency is “inactive”.

Q: `COc1cc(/C=C/C(=O)OCC2OC(OC3(CO)OC(CO)C(O)C3O)C(O)C(O)C2O)ccc1O` (stereo not drawn) was tested. Which Potency did it give?
A: The Potency was “inactive”.

Q: For `C=C1[C@H]2CCC3[C@]4(C)CCC[C@@](C)(C(=O)O)C4CC[C@]3(C2)[C@H]1OC(C)=O` (stereo partly drawn), which Potency is on record?
A: The Potency was “inactive”.

Q: `CC1=CC(=O)CC(C)(C)C1CCC(C)O[C@@H]1O[C@H](CO)[C@@H](O)[C@H](O)[C@H]1O` (stereo partly drawn) was tested. Which Potency did it give?
A: Its Potency is “inactive”.

Q: `COc1cc(CO)ccc1O[C@@H]1O[C@H](CO)[C@@H](O)[C@H](O)[C@H]1O` was tested. Which Potency did it give?
A: Its Potency is “inactive”.

Q: With `C[C@]1(OC(=O)/C=C\c2ccc(O)cc2)C[C@@H](O)[C@]2(O)C=CO[C@@H](O[C@@H]3O[C@H](CO)[C@@H](O)[C@H](O)[C@H]3O)C12` (stereo partly drawn) as the molecule, how does the Potency read?
A: The Potency was “inactive”.

Q: `C/C=C(\C)C(=O)OC[C@H]1O[C@H](O[C@H]2O[C@H](CO)[C@@H](O)[C@H](O)[C@H]2O[C@@H]2O[C@H](CO)[C@@H](O)[C@H](O)[C@H]2O)[C@H](O[C@@H]2O[C@H](CO)[C@@H](O)[C@H](O)[C@H]2O)[C@@H](O)[C@@H]1O` was tested. Which Potency did it give?
A: The Potency was “inactive”.

Q: `Fc1cccc(CN(C2=NCCN2)c2c(Cl)cccc2Cl)c1` was tested. Which Potency did it give?
A: Its Potency is “inactive”.

Q: Which Potency does the source give for `C=C1CC[C@H]2[C@@](C)(CCC(OC3OC(CO)C(O)C(O)C3O)[C@@]2(C)CO)C1C(=O)CC1=CCOC1=O` (stereo partly drawn) here?
A: The Potency was “inactive”.

Q: `C/C=C/C=C/C=C/C(=O)OC1C=C2C(O)OC(=O)[C@]2(O)[C@@]2(C)CCCC(C)(C)[C@H]12` (stereo partly drawn) was tested. Which Potency did it give?
A: Its Potency is “inactive”.

Q: Which Potency does the source give for `C[C@@H]1C[C@@H](O)[C@@]23CO[C@]2(CO)CCC[C@@H]3[C@@]12C[C@@H](c1ccoc1)OC2=O` here?
A: Its Potency is “inactive”.

Q: With `CC(C)C1C(OC(=O)/C=C/c2ccccc2)CC2(C)OC2CCC2(C)OC2C1O` (stereo not drawn) as the molecule, how does the Potency read?
A: Its Potency is “inactive”.

Q: How did the Potency turn out when `CC1(C)[C@H]2C[C@H](C/C=C\CCCC(=O)O)[C@@H](NC(=O)c3csc4ccc(O)cc34)[C@@H]1C2` was run?
A: The Potency was “inactive”.

Q: `CCC/C=C1\OC(=O)C2=C1CCC(O)C2O` (stereo not drawn) was tested. Which Potency did it give?
A: Its Potency is “inactive”.

Q: `C=C1C(O)C(OC(=O)c2ccccc2)C2C(C)(C(=O)O)CCCC2(C)C1CC/C(C)=C\CO` (stereo not drawn) was tested. Which Potency did it give?
A: The Potency was “inactive”.

Q: For `CC1CCC2(NC1)OC1C(O)C3C4CCC5CC(O[C@@H]6O[C@H](CO)[C@@H](O)[C@H](O)[C@H]6O[C@@H]6O[C@@H](C)[C@H](O)[C@@H](O)[C@H]6O)CCC5(C)C4CCC3(C)C1C2C` (stereo partly drawn), which Potency is on record?
A: Its Potency is “inactive”.

Q: How did the Potency turn out when `CCC(C)/C=C(C)/C=C/C1=CC2=C(Cl)C(=O)C(C)(OC(C)=O)C(=O)C2=CN1C(CCC(=O)O)C(=O)O` (stereo not drawn) was run?
A: The Potency was “inactive”.

Q: Which Potency does the source give for `CC(=O)c1c(C)cccc1O[C@@H]1O[C@H](CO)[C@@H](O)[C@H](O)[C@H]1O` here?
A: Its Potency is “inactive”.

Q: Which Potency does the source give for `C=C[C@H]1[C@H](O[C@@H]2O[C@H](CO)[C@@H](O)[C@H](O)[C@H]2O)OC=C2C(=O)N3Cc4c([nH]c5ccccc5c4=O)[C@@H]3C[C@H]21` here?
A: Its Potency is “inactive”.

Q: For `C[C@@H]1O[C@@H](O[C@H]2[C@H](OC(=O)[C@]34CCC(C)(C)C[C@H]3C3=CCC5[C@@]6(C)C[C@@H](O)[C@@H](O)[C@@](C)(CO)C6[C@H](O)C[C@@]5(C)[C@]3(C)CC4)OC[C@H](O)[C@@H]2O)[C@H](O)[C@H](O)[C@H]1O[C@@H]1OC[C@@H](O)[C@H](O[C@H]2O[C@H](C)[C@@H](O)[C@H](O)[C@@H]2O)[C@H]1O` (stereo partly drawn), which Potency is on record?
A: The Potency was “inactive”.

Q: For `CC1(C)COC(=O)[C@@H]1O[C@@H]1O[C@H](CO)[C@@H](O)[C@H](O)[C@H]1O`, which Potency is on record?
A: Its Potency is “inactive”.

Q: How did the Potency turn out when `Nc1nc2c(nc(Sc3ccc(Cl)cc3)n2[C@@H]2O[C@@H]3COP(=O)(O)O[C@H]3[C@H]2O)c(=O)[nH]1` was run?
A: Its Potency is “inactive”.

Q: Which Potency does the source give for `O=C(O)CC(CCc1ccccc1)OC1OC(CO)C(O)C(O)C1O` (stereo not drawn) here?
A: Its Potency is “inactive”.

From PubChem BioAssay (NCATS)
